From PubChem BioAssay (NCI)
Compounds without any hit were thinned out: in the full panel of roughly 83,000, 20% have a hit.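 A percent growth of 40 corresponds to 60% growth inhibition; 0 means no net growth; -100 means all cells died. Active threshold: below 10.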 Activity calls are given as the source filed them.

System: MDA-MB-468 breast
Assay: NCI-60 one-dose screen, 48 h (100 = growth as untreated, 0 = no growth, -100 = all killed)
Conditions: 10 µM unless noted

Row | SMILES | growth
1 | Cc1[nH]c2ccc(F)cc2c1CCNC(=O)C1CCN(C(=O)c2ccc(-c3ccccc3)cc2)CC1 | 48.5% (inactive)
2 | C(CCCSC1=NCCN1)CCSC1=NCCN1 | 92% (inactive)
3 | CC(C)SC1=NC(=C(C(=N1)NC2=ClC=CC=C2)C#N)C3=CC=CC=C3 | 43% (inactive)
4 | CCOC(=O)C#Cc1c(C(=O)OCC)nnn1Cc1ccc(C(F)(F)F)cc1 | -25.7% (active)
5 | Cc1nn(-c2ccccc2)c2ncnc(N/N=C/c3ccccc3O)c12 | -31.7% (active)
6 | O=C(Nc1cccc(-n2ccc3c(NC(=O)c4ccccc4)nccc32)c1)c1cccc(C(F)(F)F)c1 | -2% (active)
7 | O=C(Nc1ccc2ncnc(Nc3ccc(F)c(Cl)c3)c2c1)c1ccccc1 | -8.33% (active)
8 | CN(C)CC/C=C1\c2ccccc2Sc2ccc(Cl)cc21 | 8.92% (active)
9 | CN(C)c1ccc(C(c2ccccc2)c2ccc(N(C)C)cc2)cc1 | 103% (inactive)
10 | COC(=O)c1nc(-c2ccc(C)cc2)oc1N1CCOCC1 | 82.1% (inactive)
11 | CS(=O)(=O)c1nccc(-c2c(-c3ccc(F)c(OCCc4ccc(F)cc4)c3)nc3sccn23)n1 | -52.2% (active)
12 | COc1cc(/C=N/n2cnc3oc(-c4ccccc4)cc3c2=N)cc(CN2CCN(C)CC2)c1O | 91.9% (inactive)
13 | COc1ccc2[nH]c3nc4cnccc4cc3c2c1 | 117% (inactive)
14 | COc1ccc(NC(=O)Nc2ccc(OCCCCCC(=O)NO)cc2)cc1 | 93.1% (inactive)
15 | OCCNc1nc(NCCO)nc(Nc2ccc(C3=NN(c4cc(Cl)cc(Cl)c4)C(c4ccccc4)C3)cc2)n1 (stereo not given) | 73.5% (inactive)
16 | Cc1nc(Cl)c2c(n1)N(C)c1ccc(Cl)cc1C(C)C2 (stereo not given) | 67.1% (inactive)
17 | COc1cc(/C=N/NC(=O)c2cnn3c2NC(c2ccccc2)C3)ccc1Oc1ccccc1 (stereo not given) | 6.71% (active)
18 | Cn1cnc2c(F)c(Nc3ccc(Br)cc3Cl)c(C(=O)NOCCO)cc21 | 92.5% (inactive)
19 | CCOC(=O)c1cc(C(=O)c2cc(OC)c(OC)c(OC)c2)n2ccc(-c3ccncc3)cc12 | 99.1% (inactive)
20 | CN(C)Cc1ccc(O)c(C(=O)O)c1 | 106% (inactive)

Row | SMILES | growth
21 | CN(C)c1ccc(-c2c(C#N)c(N)n3nc(N)c(C#N)c3c2C#N)cc1 | 81.3% (inactive)
22 | Nc1c(C(=O)Nc2cccc(Cl)c2)sc2ncc(Br)cc12 | 94.1% (inactive)
23 | NC(=O)CC1(O)C=C(Br)C(=O)C(Br)=C1 | -9.32% (active)
24 | COc1ccc(C(=O)/C=C/c2ccc(Cl)cc2)cc1S(N)(=O)=O | 57.3% (inactive)
25 | O=C(Cc1ccc(/C=C/C(=O)c2ncc[nH]2)cc1)Nc1cc(C(F)(F)F)cc(C(F)(F)F)c1 | 65.3% (inactive)
26 | CC(=O)c1cc(O)ccc1O | 98.3% (inactive)
27 | CCOc1c(Br)cc(C2C(C(=O)OC)=CN(C)C=C2C(=O)OC)cc1OC | 0.386% (active)
28 | O=[N+]([O-])c1cccc(N=Cc2ccccc2)c1 | 106% (inactive)
29 | CCN(CC)c1ccc(/C=N\NC(=O)/C=C/C=C/c2ccc3c(c2)OCO3)c(O)c1 | 13.4% (inactive)
30 | c1ccc(C2Cc3ccccc3C2=NC2CCCCC2)cc1 (stereo not given) | 111% (inactive)
31 | CC1(C)CC(=O)C2=C(C1)C(c1ccc(Cl)cc1)n1ncc(C#N)c1N2 (stereo not given) | 105% (inactive)
32 | COc1cc(/C=C/C(=O)c2ccc(Oc3ncnc4ccccc34)cc2)cc(OC)c1OC | 13.8% (inactive)
33 | COc1cc(OC)cc(C2C3=C(COC3=O)Nc3cc(OC)ccc32)c1 (stereo not given) | -8.19% (active)
34 | Cc1noc(C)c1C(=O)OCc1coc2ccccc2c1=O | 24.5% (inactive)
35 | CC(C)(C)OC(=O)CN1CCc2c(sc3ncnc(N4CCN(c5ccc(F)cc5)CC4)c23)C1 | 92.3% (inactive)
36 | Nc1ncc(-c2ccc3ncnc(Nc4cccc(Cl)c4F)c3c2)cn1 | -5.52% (active)
37 | COc1cc(-c2nc(-c3ccccc3)[nH]c2-c2ccnc(NCCCNS(=O)(=O)c3cccc(F)c3)n2)ccc1Cl | 43.2% (inactive)
38 | CCN1CCN(CCC(=O)Nc2cccc(-n3cc(-c4ccncc4)c(-c4ccc(Cl)c(OC)c4)n3)c2)CC1 | -2.3% (active)
39 | CCNCc1ccc(O)c2ncccc12 | 54.6% (inactive)
40 | CCCCCSc1ccc2nc(NC(=O)OCC)sc2c1 | -10.5% (active)
